This is a sample that favours compounds with a hit; in the whole collection about 1.4% have one here.
Yeast superoxide: caloric restriction mimetics inhibiting age-related superoxide in yeast | S. cerevisiae aged cells, superoxide DHE fluorescence; hits give low values | superoxide response (% of plate mean), % at 10 µM | 330,000 tested, 0.18% active | AID 2690;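 active = superoxide response under a set limit, about three screen SD below normal, cut at about 65% in these data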;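 note: yeast aged for seven days with compound at 30 °C before DHE staining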
V-ATPase pH: yeast V-ATPase proton transport regulation by pHLuorin | S. cerevisiae, pHLuorin cytosolic pH fluorescence | response, % at 10 µM | 350,000 tested, 0.37% active | AID 504577; in the data active = response mostly above about 7.3%, no sharp cut-off; inactive = mostly below about 5.4%; note: actives read high
p-CIP stab down: compounds decreasing mouse p/CIP protein stability | Q05BA5 | F442A p/CIP-EGFP cells, EGFP fluorescence, 16 h | decrease of EGFP signal, % at 10 µM | 290,000 tested, 0.01% active | AID 1984;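 active = EGFP signal decrease of at least 30% at 10 µM or well 3 SD below plate mean, unless failing retest; inactive = the rest, including hits failing retest or dose response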
Target sequence (Q05BA5 1-1403): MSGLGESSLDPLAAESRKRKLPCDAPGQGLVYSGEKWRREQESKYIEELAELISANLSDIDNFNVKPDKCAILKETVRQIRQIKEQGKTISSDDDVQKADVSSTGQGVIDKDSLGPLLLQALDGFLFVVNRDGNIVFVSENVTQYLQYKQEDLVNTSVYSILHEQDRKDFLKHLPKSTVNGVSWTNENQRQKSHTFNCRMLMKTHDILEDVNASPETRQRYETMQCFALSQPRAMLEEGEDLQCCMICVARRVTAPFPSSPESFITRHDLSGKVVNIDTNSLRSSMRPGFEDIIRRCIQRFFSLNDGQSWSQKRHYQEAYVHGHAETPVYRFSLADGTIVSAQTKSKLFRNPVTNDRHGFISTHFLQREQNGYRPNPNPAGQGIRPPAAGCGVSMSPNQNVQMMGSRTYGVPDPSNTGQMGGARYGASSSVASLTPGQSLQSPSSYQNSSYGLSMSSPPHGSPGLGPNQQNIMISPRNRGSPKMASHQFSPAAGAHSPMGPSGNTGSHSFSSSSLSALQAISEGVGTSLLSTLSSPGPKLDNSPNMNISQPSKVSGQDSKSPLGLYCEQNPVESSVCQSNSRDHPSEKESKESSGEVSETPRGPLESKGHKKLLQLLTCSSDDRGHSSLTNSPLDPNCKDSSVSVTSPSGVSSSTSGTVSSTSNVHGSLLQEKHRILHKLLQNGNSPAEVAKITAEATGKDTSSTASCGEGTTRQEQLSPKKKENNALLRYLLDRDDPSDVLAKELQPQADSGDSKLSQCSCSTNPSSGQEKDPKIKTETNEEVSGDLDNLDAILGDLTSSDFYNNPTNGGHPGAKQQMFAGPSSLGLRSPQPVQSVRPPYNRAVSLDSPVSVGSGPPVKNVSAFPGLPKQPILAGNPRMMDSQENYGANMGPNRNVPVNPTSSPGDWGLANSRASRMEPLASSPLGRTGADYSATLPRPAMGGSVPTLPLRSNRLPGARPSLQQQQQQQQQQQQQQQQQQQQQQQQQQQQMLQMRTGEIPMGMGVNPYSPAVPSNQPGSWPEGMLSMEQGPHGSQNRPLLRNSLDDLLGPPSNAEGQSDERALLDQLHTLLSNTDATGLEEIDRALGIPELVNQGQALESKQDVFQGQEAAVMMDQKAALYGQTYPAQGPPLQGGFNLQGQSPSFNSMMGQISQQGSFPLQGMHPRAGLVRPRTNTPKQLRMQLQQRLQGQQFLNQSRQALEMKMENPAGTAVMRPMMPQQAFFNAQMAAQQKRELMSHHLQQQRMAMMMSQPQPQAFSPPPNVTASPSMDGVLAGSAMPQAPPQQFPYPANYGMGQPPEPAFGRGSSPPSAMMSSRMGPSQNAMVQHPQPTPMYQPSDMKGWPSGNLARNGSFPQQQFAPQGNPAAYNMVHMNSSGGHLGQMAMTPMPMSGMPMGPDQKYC
H9c2 protect: modulators protecting cardiomyocytes from myocardial damage | H9c2 cardiomyocytes, H2O2 injury protection, ATPLite, 2 h | protection from H2O2 cell death, % at 20 µM | 360,000 tested, 0.63% active | AID 588492;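 active = compounds giving at least 50% protection of heart cells from peroxide-induced death in the single-dose screen, raw or plate-pattern-corrected value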
MIN6 prolif-1: induces beta-cell replication in MIN6 cells | MIN6 cells proliferation, ATPlite luminescence, 48 h; cells starved in 0.2% serum; 100% = growth in 10% serum | proliferation, % at 10 µM | 330,000 tested, 0.29% active | AID 2380;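 active = compounds whose signal lies at least 3.5 SD above the mean of all wells on their plate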
HSV replic up: HSV replication enhancement | 220,000 tested, 0.005% active | maximum fold increase | HSV replication augmentation in cells, fold increase; in the data active = maximum fold increase above about 1.5; tested in PC3 cells
MIN6 prolif-2: MIN6 beta-cell replication induction, confirmed | 920 tested, under 10 active | AID 463095 | proliferation increase, % at 50 µM | MIN6 beta-cell proliferation, ATPlite luminescence, 48 h; cells kept in 0.2% serum; scaled between 0.2% and 10% serum | shares compounds with MIN6 prolif-1;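 active = proliferation increase above 40% at any of the four tested concentrations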
Superoxide pick: yeast aging superoxide inhibition, cherry pick confirmation. S. cerevisiae aging, superoxide DHE fluorescence; hits give low values. superoxide response (% of plate), % at 10 µM. AID 434994. 850 tested, 1% active. shares compounds with Yeast superoxide;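 active = superoxide signal below 65% of the plate average of sample wells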;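 note: cells aged with compound for 7 days at 30 degrees C before staining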
DHE fluor count: counter-screen for compounds affecting DHE oxidation and fluorescence in yeast. shares compounds with Yeast superoxide. S. cerevisiae BY4741, flow cytometry; hits give low values. fluorescence response, % at 10 µM. 850 tested, under 10 active. AID 435000;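 active = fluorescence response below 15%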;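 note: lower means stronger quenching of DHE signal or ROS scavenging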
V-ATPase pH SP: modulates yeast V-ATPase proton transport; shares compounds with V-ATPase pH; S. cerevisiae pHLuorin cytosolic pH; response, % at 10 µM; 980 tested, 2% active; AID 602197; in the data active = response above about 24%
Each line names hits and unclear results; the compound was inactive in the other large screens (follow-up assays come after a bar, where shown).

C[C@]12CCC3C(CC[C@H]4CC(=O)CC[C@]34C)C1CCC2=O (stereo partly specified)	none (no result: p-CIP stab down, HSV replic up)
OCC[n+]1c2ccccc2nc2ccc(N3CCOCC3)cc21	Yeast superoxide 43 | Superoxide pick inactive | DHE fluor count inactive
C[C@]12CCC(=O)C[C@H]1CC[C@@H]1[C@@H]2CC[C@]2(C)C(=O)CC[C@@H]12	Yeast superoxide 60 (no result: p-CIP stab down, HSV replic up) | Superoxide pick inactive | DHE fluor count inactive
CN1C(=O)/C(=C\c2ccc(Br)s2)C(=O)NC1=S	V-ATPase pH 21 (no result: MIN6 prolif-1, HSV replic up) | V-ATPase pH SP 97
Cc1[nH]c2ccccc2c1C(=O)C(=O)N1CC2CC(C1)c1cccc(=O)n1C2 (stereo unspecified)	V-ATPase pH 9.1 | V-ATPase pH SP inactive
CCC(=O)O[C@H]1CC[C@H]2[C@@H]3CCC4=CC(=O)CC[C@]4(C)[C@H]3CC[C@]12C	none (no result: Yeast superoxide, p-CIP stab down, MIN6 prolif-1, HSV replic up)
C[C@]12CCC3C(CC[C@H]4C[C@H](N)CC[C@]34C)C1CC[C@H]2O (stereo partly specified)	none (no result: HSV replic up) | Superoxide pick inactive | DHE fluor count inactive
C[C@]12CCC3C(CC[C@H]4C[C@@H](O)CC[C@]34C)C1C/C(=N/O)[C@@H]2O (stereo partly specified)	none (no result: p-CIP stab down, HSV replic up)
CCNc1cc(N2CCNCC2)ccc1[N+](=O)[O-]	none (no result: V-ATPase pH, H9c2 protect)
O=C(O)CCn1cc(C=C2C(=O)NC(=S)NC2=O)c(-c2cccc(Cl)c2)n1	V-ATPase pH 8.0 | V-ATPase pH SP inactive
c1cc(OCCN2CC2)ccn1	none (no result: Yeast superoxide, p-CIP stab down, MIN6 prolif-1, HSV replic up)
C[N+](C)(C)CC(=O)Nc1ccc(Cl)cc1C(=O)c1ccccc1	none
Cc1ccc(-n2c(=O)[nH]c3ccccc3c2=O)cc1[N+](=O)[O-]	none (no result: Yeast superoxide, V-ATPase pH, p-CIP stab down, MIN6 prolif-1, HSV replic up)
C[C@]1(O)CCC2C3CC[C@@H]4CC(=O)CC[C@]4(C)C3CC[C@@]21C (stereo partly specified)	Yeast superoxide 61 (no result: p-CIP stab down, HSV replic up) | Superoxide pick inactive | DHE fluor count inactive
CC(=O)O[C@@H]1/C=C/[C@](C)(O)C[C@@H](C)C/C=C/[C@H]2[C@@H]3O[C@]3(C)[C@@H](C)[C@H]3[C@H](Cc4ccccc4)NC(=O)[C@@]312	none (no result: V-ATPase pH, p-CIP stab down)
CC(=NCCN1CCOCC1)c1c(O)n(-c2ccccc2C)c(=O)[nH]c1=O	MIN6 prolif-1 12 | MIN6 prolif-2 inactive
C=CCN1Cc2ccccc2-n2nncc2C1	none (no result: Yeast superoxide, V-ATPase pH, p-CIP stab down, MIN6 prolif-1, HSV replic up)
C[C@]12CCC3C(CC[C@H]4C[C@H](O)CC[C@]34C)C1CCC2=O (stereo partly specified)	Yeast superoxide 57 (no result: p-CIP stab down, HSV replic up) | Superoxide pick inactive | DHE fluor count inactive
CC1=CC(=C2C(=O)NC(=S)NC2=O)C=C(C(F)(F)F)N1Cc1ccccc1	none
CCC1CCCCN1CC(=O)c1ccc(OC(F)F)cc1 (stereo unspecified)	none
Cc1cc(Cl)nc(N)n1	Yeast superoxide 51 | Superoxide pick inactive | DHE fluor count inactive
CC(=O)O[C@@H]1CC[C@]2(C)C3CC[C@@]4(C)C(C[C@@H](O)[C@@H]4O)C3[C@@H](OC(C)=O)C[C@H]2C1 (stereo partly specified)	none (no result: p-CIP stab down, HSV replic up) | Superoxide pick inactive | DHE fluor count inactive
Cc1cccc(C(=O)Nc2ccc(Cl)cc2C(=O)c2ccccc2)c1	V-ATPase pH 9.0 | V-ATPase pH SP inactive
CCN(CC)C(=O)COc1cc(C)cc2oc(=O)c3c(c12)CCCC3	MIN6 prolif-1 6.6 (no result: HSV replic up) | MIN6 prolif-2 inactive
CC(C)c1ccccc1NC1=NCCCS1	none (no result: HSV replic up)
Fc1ccc(CN2CCN(c3ccc(Cl)cc3)CC2)cc1	none
CC1=CC(=C2C(=O)NC(=O)NC2=O)C=C(C(F)(F)F)N1Cc1ccccc1	MIN6 prolif-1 9.2 (no result: V-ATPase pH) | MIN6 prolif-2 inactive
CCCCCCn1c(=O)c(C(=O)Nc2c(C)n(C)n(-c3ccccc3)c2=O)c(O)c2ccccc21	V-ATPase pH 11 | V-ATPase pH SP inactive
O=C(Cn1ncn2c(cc3cc(F)ccc32)c1=O)N1CCC2(CC1)OCCO2	none (no result: HSV replic up)
O=[N+]([O-])c1cccc(CN2CCN(Cc3ccc(Br)cc3)CC2)c1	none
O=C(CCc1ccccc1)N1Cc2cc(N3CCOCC3)ccc2-n2nncc2C1	none (no result: Yeast superoxide, V-ATPase pH, p-CIP stab down, MIN6 prolif-1, HSV replic up)
CCCCCc1nc2c(c(=O)c3ccccc3n2C)c(=O)n1C1CCCCCC1	none
O=C(COc1ccc(Br)cc1)N1CCN(Cc2ccc3c(c2)OCO3)CC1	none (no result: HSV replic up)
C=C1C(O)[C@@H]2O[C@]3(CC[C@H](/C=C/C(C)[C@@H]4CC(C)=CC5(O[C@H](C[C@@](C)(O)C(=O)O)CCC5O)O4)O3)CC[C@H]2O[C@@H]1C(O)CC(C)[C@H]1OC2(CCCCO2)CCC1C (stereo partly specified)	Yeast superoxide 47 (no result: V-ATPase pH, p-CIP stab down, H9c2 protect, HSV replic up) | Superoxide pick 48 | DHE fluor count inactive
CC(=O)O[C@H]1CCC2C3CC[C@H]4[C@@H](O)[C@H](O)CC[C@]4(C)C3CC[C@@]21C (stereo partly specified)	none (no result: Yeast superoxide, p-CIP stab down, MIN6 prolif-1, HSV replic up) | Superoxide pick inactive | DHE fluor count inactive
Fc1cccc(F)c1CN1CCN(c2ccc(Cl)cc2)CC1	Yeast superoxide 38 (no result: HSV replic up) | Superoxide pick inactive | DHE fluor count inactive
C[C@]12CCC3C(CC[C@H]4C[C@H](O)CC[C@]34C)C1C[C@@H](CCCCl)[C@@H]2O (stereo partly specified)	Yeast superoxide 58 (no result: V-ATPase pH, p-CIP stab down, HSV replic up) | Superoxide pick inactive | DHE fluor count inactive
O=C(O)CCn1cc(C=C2C(=O)NC(=O)NC2=O)c(-c2ccc(Br)cc2)n1	none
C[C@]12CC[C@H](O)C[C@@H]1CC[C@H]1[C@H]3CCC(=O)[C@@]3(C)CC[C@@H]12	none (no result: Yeast superoxide, p-CIP stab down, MIN6 prolif-1, HSV replic up)
O=c1[nH]c(O)c(C=Nc2ccc(F)c(Cl)c2)c(=O)[nH]1	Yeast superoxide 60 (no result: HSV replic up) | Superoxide pick inactive | DHE fluor count inactive
CCC(=NCCN1CCOCC1)c1c(O)n(-c2ccccc2C)c(=O)[nH]c1=O	none
C[C@]12CCC3C(CC[C@H]4C[C@@H](O)CC[C@]34C)C1C[C@H](Br)[C@@H]2O (stereo partly specified)	none (no result: V-ATPase pH, p-CIP stab down, HSV replic up) | Superoxide pick inactive | DHE fluor count inactive
COc1ccc2c(c1)/C(=C/c1cnc[nH]1)C(=O)N2	MIN6 prolif-1 19 (no result: HSV replic up) | MIN6 prolif-2 inactive

Compound activity (PubChem BioAssay)
